Assay results reported in PubChem BioAssay (Tox21).
Records with an inconclusive call do not appear. Entries that show only a call come without a potency. Activity calls are given as the source filed them. Calls follow the shape of the dose curve; as a rule, active = well fitted curve in the direction sought with a large enough effect in the repeat runs; inconclusive = weak or mixed curves; inactive = no such curve, though single readings can be large; an effect the other way counts as inactive or inconclusive.

Key:
[1] = qHTS RealTime-Glo MT Cell Viability Assay in HEK293 cells - 0 hour (AID 1224880); also: top concentration of the series differs between compounds; nearly all actives have a fitted effect of over 45% in size
Outline: (§1)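 Nonlytic bioluminescent viability monitoring. HEK293 at 600 cells/well with reagent; 5 h settle; compound transfer by pintool; plates held at 37 C and read at set time points.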

[2] = A CellTox Green Cytotoxicity Assay to monitor cytotoxicity in HEK293 cells - 32 hour (AID 1224881); also: nearly all actives have a fitted effect of over 40% in size
Outline: (§2)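 Cytotoxicity was tracked continuously in HEK293 cells by a DNA-binding dye excluded from viable cells. Compounds were transferred in DMSO 5 h after seeding; fluorescence was recorded at intervals up to 40 h.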

[3] = A CellTox Green Cytotoxicity Assay to monitor cytotoxicity in HepG2 cells - 0 hour (AID 1224882); also: nearly all actives have a fitted effect of over 35% in size
Outline: (§3)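 Real-time, homogeneous cytotoxicity readout: dead-cell DNA staining by CellTox Green in HepG2 monolayers, fluorescence measured at timed intervals up to 40 h of continuous compound exposure.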

[4] = A CellTox Green Cytotoxicity Assay to monitor cytotoxicity in HepG2 cells - 32 hour (AID 1224883); also: nearly all actives have a fitted effect of over 50% in size; also: potency is read from the fitted curve at half-maximal effect
Outline: as §3

[5] = A CellTox Green Cytotoxicity Assay to monitor cytotoxicity in HEK293 cells - 8 hour (AID 1224884); also: nearly all actives have a fitted effect of over 35% in size
Outline: as §2

[6] = qHTS RealTime-Glo MT Cell Viability Assay in HEK293 cells - 24 hour (AID 1224886); also: nearly all actives have a fitted effect of over 50% in size; also: potency is read from the fitted curve at half-maximal effect
Outline: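 Luminescence generated by NanoLuc from substrate produced by living HEK293 cells served as the viability signal. Each value reflects the reading at its stated time point during continuous 40 h compound exposure at 37 C.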

[7] = qHTS RealTime-Glo MT Cell Viability Assay in HEK293 cells - 8 hour (AID 1224887); also: nearly all actives have a fitted effect of over 50% in size; also: potency is read from the fitted curve at half-maximal effect
Outline: as §1

[8] = A CellTox Green Cytotoxicity Assay to monitor cytotoxicity in HEK293 cells - 16 hour (AID 1224888); also: nearly all actives have a fitted effect of over 35% in size
Outline: as §2

[9] = qHTS RealTime-Glo MT Cell Viability Assay in HepG2 cells - 16 hour (AID 1224885); also: nearly all actives have a fitted effect of over 50% in size
Outline: (§4)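 Tox21 10K library screened in qHTS format on HepG2 cells carrying RealTime-Glo reagents. Compounds were added after a 5 h preincubation, and the luminescent signal from continuous culture was measured repeatedly during 40 h treatment.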

[10] = qHTS RealTime-Glo MT Cell Viability Assay in HepG2 cells - 0 hour (AID 1224889); also: nearly all actives have a fitted effect of over 50% in size
Outline: as §4

| SMILES | outcome [1] | Potency [2] | Potency [3] | Potency [4] | Potency [5] | Potency [6] | Potency [7] | Potency [8] | outcome [9] | Potency [10] |
| --- | --- | --- | --- | --- | --- | --- | --- | --- | --- | --- |
| CC(=O)c1ccc(C)cc1 | inactive | inactive | inactive | inactive | inactive | inactive | inactive | inactive |  |  |
| NC(=O)c1c(Cl)cccc1Cl | inactive | inactive | inactive | inactive | inactive | inactive |  | inactive | inactive | inactive |
| Nc1cc(N)cc(C(=O)O)c1 | inactive | inactive | inactive | inactive | inactive | inactive | inactive | inactive |  | inactive |
| OCc1ccccn1 | inactive | inactive | inactive | inactive | inactive | inactive |  | inactive |  | inactive |
| NCCNC(=O)c1ccc(Cl)cn1 | inactive | inactive | inactive | inactive | inactive | inactive | inactive | inactive |  | inactive |
| NS(=O)(=O)c1cc2c(cc1C(F)(F)F)NC(Cc1ccccc1)NS2(=O)=O (centres undefined) | inactive | inactive | inactive | inactive | inactive | inactive | inactive | inactive |  | inactive |
| CCOC(=O)Cn1c(=O)sc2cccc(Cl)c21 | inactive | inactive | inactive | inactive | inactive | inactive | inactive | inactive |  | inactive |
| Nc1[nH]c(=O)ncc1F | inactive | inactive | inactive | inactive | inactive | inactive |  | inactive | inactive | inactive |
| COCc1ccc(COC)cc1 | inactive | inactive | inactive | inactive | inactive | inactive |  | inactive | inactive | inactive |
| CCCCc1ccc(N)cc1 | inactive | inactive | inactive | inactive | inactive |  | inactive | inactive | inactive | inactive |
| CC(C)=CC(=O)O | inactive | inactive | inactive | inactive | inactive | inactive | inactive | inactive |  | inactive |
| C[N+](C)(C)CC[N+]1(C)Cc2c(Cl)c(Cl)c(Cl)c(Cl)c2C1 | inactive | inactive | inactive | inactive | inactive | inactive | inactive | inactive |  | inactive |
| O=c1[nH]c2ccccc2c(=O)n1CCCl | inactive | inactive | inactive | inactive | inactive | inactive |  | inactive | inactive | inactive |
| NC1CCN(c2cccc(Cl)n2)CC1 | inactive | inactive | inactive | inactive | inactive | inactive | inactive | inactive |  | inactive |
| Cc1c(C)n(CCN(C)C)c2ccc(C(=O)OCCN(C)C)cc12 | inactive | inactive | inactive | inactive | inactive |  | inactive | inactive | inactive | inactive |
| CC(C)COC(=O)C(C)C | inactive | inactive | inactive | inactive | inactive | inactive |  | inactive | inactive | inactive |

| SMILES | outcome [1] | Potency [2] | Potency [3] | Potency [4] | Potency [5] | Potency [6] | Potency [7] | Potency [8] | outcome [9] | Potency [10] |
| --- | --- | --- | --- | --- | --- | --- | --- | --- | --- | --- |
| CCC(=O)c1cccc(Cl)c1 | inactive | inactive | inactive | inactive | inactive | inactive |  | inactive | inactive | inactive |
| O=[N+]([O-])c1ccc(Oc2ccc([N+](=O)[O-])cc2)cc1 | inactive | inactive | inactive | inactive | inactive |  |  | inactive | inactive |  |
| NS(=O)(=O)c1cc(C2(O)NC(=O)c3ccccc32)ccc1Cl (centres undefined) | inactive | inactive | inactive | inactive | inactive | inactive | inactive | inactive |  | inactive |
| COC(=O)CCCCCCCCC(=O)OC | inactive | inactive | inactive | inactive | inactive | inactive | inactive | inactive |  | inactive |
| COc1ccc2cc(C=O)ccc2c1 | inactive | inactive | inactive | inactive | inactive | inactive | inactive | inactive |  | inactive |
| C[C@H]1O[C@@H](n2cc(F)c(=O)[nH]c2=O)[C@H](O)[C@@H]1O | inactive | inactive | inactive | inactive | inactive | inactive |  | inactive | inactive | inactive |
| O=C(O)CCNC(=O)c1ccc(N=Nc2ccc(O)c(C(=O)O)c2)cc1 | inactive | inactive | inactive | inactive | inactive | inactive | inactive | inactive |  |  |
| c1cc(CN2CCCCC2)cc(OCCCNc2nc3ccccc3s2)c1 | inactive | inactive | inactive | 23.9 µM (active) | inactive | 9.52 µM (active) | 9.52 µM (active) | inactive |  | inactive |
| COC(=O)[C@H]1[C@H]2C[C@@H]3c4[nH]c5cc(OC)ccc5c4CCN3C[C@H]2C[C@@H](OC(=O)COc2ccc(OC)cc2)[C@@H]1OC | inactive | inactive |  | inactive |  | inactive | inactive | inactive | inactive | inactive |
| N#CCN(CC#N)CCN(CC#N)CC#N | inactive | inactive |  | inactive | inactive | inactive | inactive | inactive | inactive | inactive |
| CC(C)(C)OC(=O)N1C[C@@H](F)C[C@H]1C(=O)O | inactive | inactive |  | inactive | inactive | inactive | inactive | inactive | inactive | inactive |
| CCCCc1ccc2cccc(S(=O)(=O)O)c2c1 | inactive | inactive | inactive |  | inactive | inactive |  | inactive | inactive |  |
| O=C(O)c1ccc[n+]([O-])c1 | inactive | inactive |  | inactive | inactive | inactive |  | inactive | inactive | inactive |
| CCCCCCC(=O)OCC | inactive | inactive |  | inactive | inactive | inactive | inactive | inactive | inactive | inactive |
| CCN1CCCC1CNC(=O)c1cc(S(N)(=O)=O)ccc1OC (centres undefined) | inactive | inactive | inactive | inactive |  |  | inactive | inactive | inactive | inactive |
